# What was measured:
# [1] = molecular target: Sphingosine kinase 1 (Homo sapiens) (UniProt Q9NYA1); settings: at 1 µM;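 note: mean SPHK1 inhibition value reported from the GSK PKIS kinase panel screen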
# [2] = molecular target: T1, Sphingosine kinase 2 (Homo sapiens) (UniProt Q9NRA0); settings: at 0.1 µM
# T1 sequence (whole entry): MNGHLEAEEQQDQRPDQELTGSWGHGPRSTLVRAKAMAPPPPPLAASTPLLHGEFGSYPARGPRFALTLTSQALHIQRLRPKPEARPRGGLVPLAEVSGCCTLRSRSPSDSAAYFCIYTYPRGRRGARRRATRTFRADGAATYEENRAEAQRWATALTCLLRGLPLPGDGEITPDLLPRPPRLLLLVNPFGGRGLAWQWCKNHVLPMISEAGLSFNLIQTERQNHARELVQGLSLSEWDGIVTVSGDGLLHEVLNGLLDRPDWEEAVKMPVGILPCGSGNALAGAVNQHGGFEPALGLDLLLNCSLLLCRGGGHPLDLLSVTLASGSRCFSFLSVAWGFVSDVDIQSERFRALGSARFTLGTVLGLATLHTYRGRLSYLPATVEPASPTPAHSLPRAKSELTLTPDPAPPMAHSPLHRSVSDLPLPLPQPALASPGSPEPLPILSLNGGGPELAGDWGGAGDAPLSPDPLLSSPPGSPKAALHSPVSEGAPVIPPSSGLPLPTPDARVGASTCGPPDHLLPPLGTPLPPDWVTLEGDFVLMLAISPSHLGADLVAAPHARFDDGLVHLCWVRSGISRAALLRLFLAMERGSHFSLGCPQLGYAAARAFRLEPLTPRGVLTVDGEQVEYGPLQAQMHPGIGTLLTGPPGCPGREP
# [3] = molecular target: T1, Sphingosine kinase 2 (Homo sapiens); settings: at 1 µM
# [4] = molecular target: Casein kinase II subunit alpha (Homo sapiens) (UniProt P68400); settings: at 0.1 µM
# Chain of Casein kinase II subunit alpha (Homo sapiens) (P68400 whole entry, looked up): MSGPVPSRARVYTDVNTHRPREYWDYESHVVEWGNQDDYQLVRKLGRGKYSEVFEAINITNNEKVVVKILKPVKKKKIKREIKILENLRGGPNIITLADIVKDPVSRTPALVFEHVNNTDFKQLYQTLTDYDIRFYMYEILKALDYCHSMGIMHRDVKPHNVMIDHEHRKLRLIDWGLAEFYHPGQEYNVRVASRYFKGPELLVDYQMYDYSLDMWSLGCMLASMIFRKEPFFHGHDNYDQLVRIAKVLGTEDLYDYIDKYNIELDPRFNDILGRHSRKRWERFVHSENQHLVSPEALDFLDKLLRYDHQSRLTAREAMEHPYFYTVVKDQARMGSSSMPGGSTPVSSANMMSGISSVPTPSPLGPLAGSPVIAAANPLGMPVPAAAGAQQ
# [5] = molecular target: Casein kinase II subunit alpha (Homo sapiens) (UniProt P68400); settings: at 1 µM
# [6] = molecular target: T2, Inhibitor of nuclear factor kappa-B kinase subunit alpha (Homo sapiens) (UniProt O15111); settings: at 0.1 µM
# T2 sequence (whole entry): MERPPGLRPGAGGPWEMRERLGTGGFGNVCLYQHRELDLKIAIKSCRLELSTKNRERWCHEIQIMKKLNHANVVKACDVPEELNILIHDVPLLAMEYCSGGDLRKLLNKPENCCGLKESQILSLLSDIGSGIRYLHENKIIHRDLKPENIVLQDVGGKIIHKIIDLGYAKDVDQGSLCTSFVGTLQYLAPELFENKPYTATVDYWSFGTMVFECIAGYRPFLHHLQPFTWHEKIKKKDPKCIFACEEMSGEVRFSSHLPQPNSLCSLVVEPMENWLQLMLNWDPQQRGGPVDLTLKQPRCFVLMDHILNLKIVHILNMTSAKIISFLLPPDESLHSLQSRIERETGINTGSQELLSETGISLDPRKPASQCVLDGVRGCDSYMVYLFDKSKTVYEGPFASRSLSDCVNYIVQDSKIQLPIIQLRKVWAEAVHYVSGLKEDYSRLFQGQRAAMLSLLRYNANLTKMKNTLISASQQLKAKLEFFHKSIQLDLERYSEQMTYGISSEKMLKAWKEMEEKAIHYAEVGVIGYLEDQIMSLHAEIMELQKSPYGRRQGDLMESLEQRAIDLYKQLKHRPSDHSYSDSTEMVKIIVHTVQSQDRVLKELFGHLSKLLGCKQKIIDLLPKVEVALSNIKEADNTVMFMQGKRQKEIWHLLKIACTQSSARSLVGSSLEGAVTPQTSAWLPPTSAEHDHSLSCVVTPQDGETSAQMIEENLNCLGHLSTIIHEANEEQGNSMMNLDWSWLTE
# [7] = molecular target: T2, Inhibitor of nuclear factor kappa-B kinase subunit alpha (Homo sapiens); settings: at 1 µM
# [8] = molecular target: T3, Inhibitor of nuclear factor kappa-B kinase subunit beta (Homo sapiens) (UniProt O14920); settings: at 0.1 µM
# T3 sequence (whole entry): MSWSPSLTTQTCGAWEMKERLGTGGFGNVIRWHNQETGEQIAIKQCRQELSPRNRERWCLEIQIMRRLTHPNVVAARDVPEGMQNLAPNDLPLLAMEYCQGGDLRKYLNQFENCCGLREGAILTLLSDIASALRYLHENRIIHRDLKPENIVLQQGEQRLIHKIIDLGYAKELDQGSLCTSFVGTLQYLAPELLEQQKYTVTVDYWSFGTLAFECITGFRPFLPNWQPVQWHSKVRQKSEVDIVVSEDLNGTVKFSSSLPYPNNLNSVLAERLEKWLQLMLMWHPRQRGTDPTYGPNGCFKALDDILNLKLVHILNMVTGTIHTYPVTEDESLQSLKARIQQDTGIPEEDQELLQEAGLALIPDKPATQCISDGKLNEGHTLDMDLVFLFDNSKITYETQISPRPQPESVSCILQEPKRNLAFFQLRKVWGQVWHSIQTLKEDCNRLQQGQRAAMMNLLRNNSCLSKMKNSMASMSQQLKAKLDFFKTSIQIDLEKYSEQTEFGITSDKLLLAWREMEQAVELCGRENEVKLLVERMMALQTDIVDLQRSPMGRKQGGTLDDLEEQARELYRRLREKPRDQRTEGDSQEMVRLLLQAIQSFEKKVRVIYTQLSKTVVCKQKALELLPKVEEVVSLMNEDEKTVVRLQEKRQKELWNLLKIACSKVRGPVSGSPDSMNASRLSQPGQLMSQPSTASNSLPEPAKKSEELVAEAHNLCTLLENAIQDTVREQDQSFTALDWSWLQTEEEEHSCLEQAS
# [9] = molecular target: T3, Inhibitor of nuclear factor kappa-B kinase subunit beta (Homo sapiens); settings: at 1 µM
# [10] = molecular target: T4, Inhibitor of nuclear factor kappa-B kinase subunit epsilon (Homo sapiens) (UniProt Q14164); settings: at 0.1 µM
# T4 sequence (whole entry): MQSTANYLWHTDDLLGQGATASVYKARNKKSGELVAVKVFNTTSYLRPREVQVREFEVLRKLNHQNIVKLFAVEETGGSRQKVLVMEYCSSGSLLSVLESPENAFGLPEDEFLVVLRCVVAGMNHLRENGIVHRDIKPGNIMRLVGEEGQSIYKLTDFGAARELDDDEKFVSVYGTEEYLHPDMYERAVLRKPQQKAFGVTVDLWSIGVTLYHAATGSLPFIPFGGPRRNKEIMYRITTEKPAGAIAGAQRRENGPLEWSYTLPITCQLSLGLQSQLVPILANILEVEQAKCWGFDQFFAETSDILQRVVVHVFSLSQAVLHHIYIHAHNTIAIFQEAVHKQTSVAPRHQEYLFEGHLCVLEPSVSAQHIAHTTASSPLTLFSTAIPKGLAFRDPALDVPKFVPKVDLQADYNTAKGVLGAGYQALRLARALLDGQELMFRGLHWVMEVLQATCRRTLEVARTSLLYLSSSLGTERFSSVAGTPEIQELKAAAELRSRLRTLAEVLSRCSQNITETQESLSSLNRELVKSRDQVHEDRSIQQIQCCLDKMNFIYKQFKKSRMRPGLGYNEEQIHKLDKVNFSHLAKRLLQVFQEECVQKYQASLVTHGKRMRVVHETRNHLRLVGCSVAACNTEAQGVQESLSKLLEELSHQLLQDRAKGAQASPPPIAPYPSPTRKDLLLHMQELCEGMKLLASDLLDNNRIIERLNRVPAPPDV
# [11] = molecular target: T4, Inhibitor of nuclear factor kappa-B kinase subunit epsilon (Homo sapiens); settings: at 1 µM
# [12] = molecular target: T5, Serine/threonine-protein kinase Nek1 (Homo sapiens) (UniProt Q96PY6); settings: at 0.1 µM
# T5 sequence (whole entry): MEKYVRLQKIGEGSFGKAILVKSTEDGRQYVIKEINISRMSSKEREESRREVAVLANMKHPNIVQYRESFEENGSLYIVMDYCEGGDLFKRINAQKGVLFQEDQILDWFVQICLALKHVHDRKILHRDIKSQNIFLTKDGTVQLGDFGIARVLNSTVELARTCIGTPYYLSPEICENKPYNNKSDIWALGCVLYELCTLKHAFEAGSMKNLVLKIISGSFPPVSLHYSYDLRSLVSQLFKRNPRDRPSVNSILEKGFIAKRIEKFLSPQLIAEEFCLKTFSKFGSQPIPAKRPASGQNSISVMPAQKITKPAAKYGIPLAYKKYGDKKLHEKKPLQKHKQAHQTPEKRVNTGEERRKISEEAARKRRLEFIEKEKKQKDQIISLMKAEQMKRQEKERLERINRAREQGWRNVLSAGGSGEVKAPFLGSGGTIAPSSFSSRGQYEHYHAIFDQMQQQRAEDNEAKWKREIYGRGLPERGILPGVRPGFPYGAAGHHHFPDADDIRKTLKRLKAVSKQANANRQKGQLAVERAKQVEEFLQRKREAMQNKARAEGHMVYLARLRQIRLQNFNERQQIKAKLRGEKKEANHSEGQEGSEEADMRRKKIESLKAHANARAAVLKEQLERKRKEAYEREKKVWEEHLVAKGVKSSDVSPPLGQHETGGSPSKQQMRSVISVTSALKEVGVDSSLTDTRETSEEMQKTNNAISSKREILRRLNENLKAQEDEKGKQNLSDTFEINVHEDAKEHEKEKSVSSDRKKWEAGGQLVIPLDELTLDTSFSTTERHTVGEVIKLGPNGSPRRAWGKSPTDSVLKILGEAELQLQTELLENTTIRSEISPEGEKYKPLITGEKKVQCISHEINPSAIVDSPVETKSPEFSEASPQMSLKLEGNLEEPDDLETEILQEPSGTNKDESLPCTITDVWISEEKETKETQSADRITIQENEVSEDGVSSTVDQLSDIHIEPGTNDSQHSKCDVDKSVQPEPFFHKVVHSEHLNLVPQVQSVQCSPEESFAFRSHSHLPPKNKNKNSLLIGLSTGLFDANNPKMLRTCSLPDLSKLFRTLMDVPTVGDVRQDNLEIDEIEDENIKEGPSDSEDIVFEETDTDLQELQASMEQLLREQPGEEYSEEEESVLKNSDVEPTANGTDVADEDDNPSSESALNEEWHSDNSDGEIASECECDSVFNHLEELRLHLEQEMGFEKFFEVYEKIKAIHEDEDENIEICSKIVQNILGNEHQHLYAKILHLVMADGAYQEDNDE
# [13] = molecular target: T5, Serine/threonine-protein kinase Nek1 (Homo sapiens); settings: at 1 µM
# [14] = molecular target: T6, Serine/threonine-protein kinase Nek2 (Homo sapiens) (UniProt P51955); settings: at 0.1 µM
# T6 sequence (whole entry): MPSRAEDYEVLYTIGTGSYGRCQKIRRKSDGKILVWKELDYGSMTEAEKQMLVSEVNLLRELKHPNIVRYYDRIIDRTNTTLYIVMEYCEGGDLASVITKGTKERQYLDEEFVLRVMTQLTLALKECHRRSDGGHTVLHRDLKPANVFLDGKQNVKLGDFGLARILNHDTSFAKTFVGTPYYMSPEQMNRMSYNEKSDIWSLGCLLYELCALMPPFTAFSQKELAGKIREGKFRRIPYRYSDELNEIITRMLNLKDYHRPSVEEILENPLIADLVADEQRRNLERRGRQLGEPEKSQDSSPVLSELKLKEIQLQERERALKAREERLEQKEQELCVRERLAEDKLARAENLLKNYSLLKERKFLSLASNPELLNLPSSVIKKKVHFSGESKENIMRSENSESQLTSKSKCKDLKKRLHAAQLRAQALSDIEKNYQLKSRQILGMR
# [15] = molecular target: T6, Serine/threonine-protein kinase Nek2 (Homo sapiens); settings: at 1 µM
# [16] = molecular target: Serine/threonine-protein kinase Nek6 (Homo sapiens) (UniProt Q9HC98); settings: at 0.1 µM
# Chain of Serine/threonine-protein kinase Nek6 (Homo sapiens) (Q9HC98 whole entry): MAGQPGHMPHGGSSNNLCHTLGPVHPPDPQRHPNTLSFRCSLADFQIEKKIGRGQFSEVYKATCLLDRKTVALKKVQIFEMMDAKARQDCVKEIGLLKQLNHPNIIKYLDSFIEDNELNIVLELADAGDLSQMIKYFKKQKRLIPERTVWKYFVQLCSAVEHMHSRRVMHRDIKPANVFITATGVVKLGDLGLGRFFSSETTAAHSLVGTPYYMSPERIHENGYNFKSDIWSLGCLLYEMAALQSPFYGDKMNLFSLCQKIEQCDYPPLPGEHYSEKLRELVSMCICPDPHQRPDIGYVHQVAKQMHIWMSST
# [17] = molecular target: Serine/threonine-protein kinase Nek6 (Homo sapiens) (UniProt Q9HC98); settings: at 1 µM
# [18] = molecular target: Serine/threonine-protein kinase Nek7 (Homo sapiens) (UniProt Q8TDX7); settings: at 0.1 µM
# Chain of Serine/threonine-protein kinase Nek7 (Homo sapiens) (Q8TDX7 whole entry, looked up): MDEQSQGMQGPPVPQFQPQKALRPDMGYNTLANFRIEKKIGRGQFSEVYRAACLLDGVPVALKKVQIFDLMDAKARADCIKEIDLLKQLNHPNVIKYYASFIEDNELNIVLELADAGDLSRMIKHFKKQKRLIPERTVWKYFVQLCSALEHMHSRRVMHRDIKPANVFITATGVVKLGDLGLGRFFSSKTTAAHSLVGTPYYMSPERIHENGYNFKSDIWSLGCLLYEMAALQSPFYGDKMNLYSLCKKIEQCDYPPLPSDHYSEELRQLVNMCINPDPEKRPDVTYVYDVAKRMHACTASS
# [19] = molecular target: Serine/threonine-protein kinase Nek7 (Homo sapiens) (UniProt Q8TDX7); settings: at 1 µM
# [20] = molecular target: T7, Serine/threonine-protein kinase Nek9 (Homo sapiens) (UniProt Q8TD19); settings: at 0.1 µM;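 note: reported value is the mean percent inhibition of NEK9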
# T7 sequence (whole entry): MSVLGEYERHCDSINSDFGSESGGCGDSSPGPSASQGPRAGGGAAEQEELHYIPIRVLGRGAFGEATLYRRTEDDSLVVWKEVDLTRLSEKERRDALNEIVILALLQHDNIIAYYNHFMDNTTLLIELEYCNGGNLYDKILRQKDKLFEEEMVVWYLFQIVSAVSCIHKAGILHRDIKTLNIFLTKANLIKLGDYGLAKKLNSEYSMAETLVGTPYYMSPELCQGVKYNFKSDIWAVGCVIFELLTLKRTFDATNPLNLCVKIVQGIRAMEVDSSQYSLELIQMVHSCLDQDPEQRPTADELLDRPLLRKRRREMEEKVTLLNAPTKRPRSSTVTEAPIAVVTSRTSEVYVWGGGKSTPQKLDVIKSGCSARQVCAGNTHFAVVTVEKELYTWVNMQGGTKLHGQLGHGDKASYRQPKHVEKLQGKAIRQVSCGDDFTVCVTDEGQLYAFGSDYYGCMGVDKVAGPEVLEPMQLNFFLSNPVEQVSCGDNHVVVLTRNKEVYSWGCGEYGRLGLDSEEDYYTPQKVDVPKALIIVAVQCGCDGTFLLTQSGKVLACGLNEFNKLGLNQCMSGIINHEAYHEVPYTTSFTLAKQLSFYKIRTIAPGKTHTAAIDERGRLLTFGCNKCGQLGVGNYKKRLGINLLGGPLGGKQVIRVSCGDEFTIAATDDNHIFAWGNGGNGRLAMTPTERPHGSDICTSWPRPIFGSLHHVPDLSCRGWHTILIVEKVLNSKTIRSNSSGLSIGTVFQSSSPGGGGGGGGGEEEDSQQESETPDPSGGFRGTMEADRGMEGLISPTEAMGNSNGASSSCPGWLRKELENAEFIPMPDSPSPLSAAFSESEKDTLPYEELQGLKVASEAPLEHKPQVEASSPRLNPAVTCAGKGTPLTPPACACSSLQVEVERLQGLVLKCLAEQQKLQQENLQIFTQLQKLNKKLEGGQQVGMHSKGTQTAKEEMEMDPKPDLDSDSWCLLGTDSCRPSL
# Chain of Sphingosine kinase 1 (Homo sapiens) (Q9NYA1 whole entry): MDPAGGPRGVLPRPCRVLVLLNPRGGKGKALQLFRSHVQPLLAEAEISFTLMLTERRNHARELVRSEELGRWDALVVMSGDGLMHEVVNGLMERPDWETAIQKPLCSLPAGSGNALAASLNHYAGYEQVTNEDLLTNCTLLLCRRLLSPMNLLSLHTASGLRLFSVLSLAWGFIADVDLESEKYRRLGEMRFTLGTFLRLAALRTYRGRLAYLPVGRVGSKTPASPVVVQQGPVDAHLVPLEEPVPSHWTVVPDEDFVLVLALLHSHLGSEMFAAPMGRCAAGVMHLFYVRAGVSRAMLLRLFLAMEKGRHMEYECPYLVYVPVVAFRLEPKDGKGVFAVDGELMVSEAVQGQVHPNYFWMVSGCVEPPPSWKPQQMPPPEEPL
smiles,measurement,setting,value
Fc1ccc(-c2ncn(C3CCNCC3)c2-c2ccnc(Oc3ccc4c(c3)OCO4)n2)cc1,inhibition,[1],-2.26%
same,inhibition,[2],-0.59%
same,inhibition,[3],0%
same,inhibition,[4],11.3%
same,inhibition,[5],3.74%
same,inhibition,[6],5%
same,inhibition,[7],9.09%
same,inhibition,[8],6.93%
same,inhibition,[9],8.89%
same,inhibition,[10],7.17%
same,inhibition,[11],5.91%
same,inhibition,[12],3.2%
same,inhibition,[13],6.26%
same,inhibition,[14],7.49%
same,inhibition,[15],6.41%
same,inhibition,[16],1.13%
same,inhibition,[17],1.67%
same,inhibition,[18],2.69%
same,inhibition,[19],4.77%
same,inhibition,[20],7.85%

# From ChEMBL document CHEMBL1961873, “Compounds: GSK PKIS; Assays: Nanosyn kinase panel” (2012)
